Source: PubChem (several laboratories)
Most compounds without a hit are left out; they make up all but 2% or so of the library.
Shn3 inh set2: reduces Shn3 3'UTR luciferase signal in osteoblasts. Clone20 osteoblast Shn3 3'UTR firefly luciferase, 24 h. inhibition, % at 12.5 µM. AID 588674. actives 0.52% (n = 360,000);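 active = mean inhibition of at least 75% with every replicate also reaching 75%; inconclusive = mean inhibition at least 75% but some replicate below; inactive = mean inhibition below 75%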;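 also: 0% = median of neutral control wells and 100% = pilot-screen positive control compound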
EWS-Fli block: inhibitors of EWS/Fli oncoprotein transcriptional activity | A673 NR0B1-luciferase reporter, viability-normalised | actives 0.67% (n = 350,000) | AID 651661 | inhibition, % at 12.6 µM;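 active = mean inhibition of at least 50% after viability correction, with every replicate also passing that limit; inconclusive = mean reaches 50% but only one of two replicates passes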;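 also: firefly luciferase signal divided by Alamar Blue viability fluorescence both relative to DMSO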
PAX8 reporter: lowers PAX8-driven luciferase in RMG-I cells; RMG-I TPO-luciferase reporter, SteadyGlo, 24 h; inhibition, % at 12.6 µM; actives 1.2% (n = 360,000); AID 652154;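 active = mean replicate inhibition at least 60% with every replicate also reaching 60%; inconclusive = only one of the two criteria is met; inactive = mean below 60% and not all replicates reaching 60%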;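 also: luciferase light reporting Pax8 driven TPO promoter activity; plate controls were median of neutral control wells for no effect and mitoxantrone controls for full effect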
LGR2 antag: inhibitors of bursicon-induced Drosophila LGR2 receptor cAMP signaling. HEK293 LGR2, CRE-luciferase, bursicon-stimulated, 4 h. inhibition, % at 9.99 µM. actives 0.35% (n = 380,000). AID 720647;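 active = drop in luminescence signal, shown as inhibition above about 50% in the replicate tests, limit read from the data, passing the limit was not always enough; inconclusive = probably only some replicates passing the limit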;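 also: agonist challenge used bursicon conditioned medium at about half maximal strength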
CF NFkB block: blocks PAF-induced NF-kB reporter in cystic fibrosis cells; actives 0.86% (n = 360,000); inhibition, % at 5 µM; KKLEB NF-kB-GFP reporter, GFP fluorescence overnight; AID 588850;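 active = at least 50% inhibition at 5 µM, scaled per plate between neutral and stimulator controls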;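 also: PAF is a Pseudomonas aeruginosa culture filtrate used as stimulus; plate controls were PAF-stimulated DMSO wells for no effect and unstimulated DMSO wells for full effect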
KKLEB cytotox: counter-screen for CF NF-kB inhibitors: cytotoxicity; actives 0.36% (n = 360,000); activity change (cytotoxicity), % at 5 µM; AID 602141; KKLEB CF airway cells viability, ATPlite luminescence, overnight; hits give low values; cells stimulated with P. aeruginosa culture filtrate;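 active = corrected activity change at or below -50% at 5 µM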
CF NFkB inh conf: confirmation of cystic fibrosis induced NF-kB inhibitors | shares compounds with CF NFkB block | KKLEB CF airway cells, PAF-induced NF-kB-GFP fluorescence, overnight | inhibition, % at 5 µM | actives 64% (n = 1,300); in the data active = inhibition above about 40%;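 also: stimulus PAF is a Pseudomonas aeruginosa filtrate and not platelet activating factor; plate controls were DMSO wells with stimulus for no effect and unstimulated DMSO wells for full effect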
An asterisk follows results filed as active; u = inconclusive; x = no result shown; ! = not active in a repeat.

SMILES | Shn3 inh set2 | EWS-Fli block | PAX8 reporter | LGR2 antag | CF NFkB block | KKLEB cytotox | CF NFkB inh conf
CCOC(=O)Nc1ccc2c(c1)N(C(=O)CCN(CC)CC)c1ccccc1S2=O (centres undefined) | 1 | 6 | 109* | 36 | 91* | -30 | 43*
Cc1nn(-c2cccc(Cl)c2)c2nc(C(F)(F)F)[nH]c(=O)c12 | -15 | 4 | 0 | 7 | 54* | -1 | 44*
Oc1cc2c(cc1C(c1ccc(Br)cc1)N1CCCC1)OCO2 (centres undefined) | -1 | -4 | -7 | -8 | 53* | -21 | 33
c1cncc(-c2ccc3ncnc(NCc4ccc5c(c4)OCO5)c3c2)c1 | 6 | 13 | -31 | -38 | 55* | -13 | 65*
COc1ccc(S(=O)(=O)Nc2ccc3c(c2)C(=O)N([C@H](C)CO)C[C@@H](C)[C@H](CN(C)Cc2ccc(C(F)(F)F)cc2)OCCCC[C@H](C)O3)cc1 | x | 32 | 26 | 16 | x | x | x
COc1ccc(S(=O)(=O)N2c3ccc(F)cc3CCC2C)cc1 (centres undefined) | -14 | 41 | 78* | 22 | 50* | -5 | 83*
CCCCCc1cc(O)c2c(C)cc(=O)oc2c1 | 15 | x | x | x | 74* | -8 | 80*
Cc1noc(/C=C/Nc2ccc(F)cc2F)c1[N+](=O)[O-] | -34 | -58 | -157 | -108 | 4 | 7 | x
NC(=O)c1nsc(C(=O)N(c2ccccc2)C(C(=O)NCc2ccc(F)cc2)c2ccc(O)cc2)c1N (centres undefined) | 5 | 22 | 8 | 10 | 52* | -10 | 74*
c1ccc(Nc2ccccc2Nc2ccccn2)nc1 | 12 | 2 | x | 5 | -16 | -3 | x
COc1ccc(NS(=O)(=O)c2cc(C(=O)O)ccc2C)cc1 | -21 | 0 | x | 18 | 0 | -3 | x
CC(=O)N1CCc2c(sc(NC(=O)c3ccc([N+](=O)[O-])o3)c2C(N)=O)C1 | 100* | 42 | 87* | 0 | 96* | -30 | 31
C[C@@H]1CN([C@H](C)CO)C(=O)Cc2cc(NC(=O)C3CC3)ccc2O[C@@H]1CN(C)S(C)(=O)=O | x | -7 | 9 | -8 | x | x | x
COc1ccc(-n2ncc(N(C)n3cccc3)c(Cl)c2=O)cc1 | -49 | x | x | -19 | 4 | -7 | x
O=C(Nc1ccc([N+](=O)[O-])cc1)Nc1ccc(Cl)cc1F | 71 | -7 | 2 | -13 | 52* | -31 | 46*
Cc1ncc(CO)c2c1Oc1nc(-c3ccccc3)nc(SCC(=O)N3CCCCC3)c1C2 | 7 | -2 | 38 | 13 | 85* | -5 | 29
COc1ccc(OC(C)C(=O)Nc2ccc([N+](=O)[O-])cc2)cc1 (centres undefined) | 26 | 13 | -4 | -4 | -30 | -4 | x
C[C@@H]1CN([C@H](C)CO)C(=O)c2cc(N(C)C)ccc2O[C@@H](C)CCCCO[C@H]1CN(C)S(=O)(=O)c1ccc(Cl)cc1 | x | -30 | 55 | -3 | x | x | x
N#Cc1c(-c2ccccc2)cc(-c2ccc(O)cc2)nc1N | -10 | 24 | -1 | 4 | -9 | -7 | x
Cc1ccc(C(=O)COc2cc(O)c3c(=O)cc(-c4ccccc4)oc3c2)cc1 | 19 | 13 | -20 | -13 | 69* | -44 | 43*
C[C@@H]1CN([C@H](C)CO)C(=O)c2cc(NS(=O)(=O)c3cccs3)ccc2O[C@@H](C)CCCCO[C@H]1CN(C)Cc1ccc(C(=O)O)cc1 | x | 22 | -36 | 3 | x | x | x
C/C(=N\Nc1ccc([N+](=O)[O-])cc1)c1ccc(C#N)cc1 | 0 | -29 | 1 | 17 | -16 | 12 | x
O=[N+]([O-])c1ccc(Oc2ccc(F)cc2)c2ccncc12 | 12 | x | x | x | 59* | -24 | 63*
O=[N+]([O-])c1ccc2ncnc(Nc3ccc4c(c3)OCCO4)c2c1 | 15 | -13 | -20 | 6 | 65* | -17 | 38
Cc1ccc(/C(=C\CN2CCCC2)c2ccccn2)cc1 | -2 | -12 | -1 | -4 | 51* | 33 | 15
SMILES | Shn3 inh set2 | EWS-Fli block | PAX8 reporter | LGR2 antag | CF NFkB block | KKLEB cytotox | CF NFkB inh conf
COC(=O)C1=CN(c2ccc(OC)cc2)C(N)=C(C#N)C1c1ccccc1F (centres undefined) | x | 43 | 18 | -25 | x | x | x
Cc1ccc2nc(C(F)(F)F)c(C#N)c(N)c2c1 | -22 | 11 | x | 65* | 83* | -12 | 100*
Cc1ccc(-c2ccc(CN3C(C(C)C)C(=O)N(Cc4cn(CCC5OCCO5)nn4)CCS3(=O)=O)cc2)c(C)c1 (centres undefined) | 21 | -21 | -4 | 7 | 65* | -14 | 36
Cc1c([N+](=O)[O-])c2ccc(O)cc2n1-c1ccccc1 | x | -17 | -7 | -7 | 68* | -2 | 78*
CC(=O)Oc1ccc(N(C(C)=O)S(=O)(=O)c2ccccc2)c2ccccc12 | 19 | -4 | -2 | 13 | 69* | 0 | 10
COc1ccc(C#Cc2ccc3c(c2)O[C@@H](CN(C)C(=O)NC2CCCCC2)[C@H](C)CN([C@H](C)CO)S3(=O)=O)cc1 | x | 14 | x | 5 | x | x | x
COCCn1c(C)cc(C2=NNC(=Nc3ccc(Cl)cc3Cl)SC2)c1C | 5 | x | x | x | 3 | 1 | x
O=C(Nc1ccc(Cl)c(Cl)c1)N[C@@H]1CC[C@@H](CCNC(=O)c2ccc(F)cc2)O[C@H]1CO | x | -3 | 10 | -20 | x | x | x
CCC1(O)C(=O)OCc2c1cc1n(c2=O)Cc2cc3cc(O)ccc3nc2-1 (centres undefined) | 29 | 56* | x | 95* | 84* | -27 | 110*
C[C@H](CO)N1C[C@H](C)[C@H](CN(C)C(=O)Nc2ccc(F)cc2)Oc2ccc(NS(=O)(=O)c3ccc(F)cc3)cc2CC1=O | x | -5 | x | 14 | x | x | x
CC1(C)Oc2ccc3ccc(=O)oc3c2C[C@H]1O[C@@H]1O[C@H](CO)[C@@H](O)[C@H](O)[C@H]1O | 19 | -8 | -4 | -4 | -11 | -3 | x
COc1ccccc1Cc1c(-c2cccc(Br)c2)nc2c(C)cc(Br)cn12 | -9 | -45 | -8 | 1 | 55* | -6 | 5
O=C(NCc1cccnc1)/C(=C\c1ccc(-c2cccc(Cl)c2)o1)S(=O)(=O)c1ccccc1 | 97* | x | x | 87* | 70* | -19 | 77*
COc1ccc(CCNC(=O)c2cccc([N+](=O)[O-])c2)cc1OC | 14 | 5 | -4 | -2 | 62* | 6 | 22
O=C(Nc1ccccc1)N1C[C@H]2[C@@H](c3ccccc31)[C@@H](CO)N2C(=O)c1cccnc1 | x | -10 | -76 | 5 | x | x | x
c1ccc(-c2cnnc(-c3ccccn3)n2)cc1 | -50 | -113 | -210 | -28 | -34 | -2 | x
